# Compounds with a hit are over-represented: about 3.2% of the library has one in this group of screens.
# ANO1 block = TMEM16A chloride channel inhibitors, primary screen, cell-based, HTS | actives 1.2% (n = 310,000) | Anoctamin-1 (Mus musculus), Q8BHY3 | normalized B-score (activity score, 25-100; higher = stronger inhibition) at 10 µM | HEK293 TMEM16A/YFP iodide influx fluorescence, ionomycin;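 active = ratio plate-corrected score three or more library SD toward inhibition, starting fluorescence score within five deviations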;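 note: score derived from kinetic fluorescence span divided by baseline fluorescence per well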
# Kir21 block = inhibitors of mouse Kir2.1 inward-rectifier potassium channel; actives 0.85% (n = 310,000); HEK293-Kir2.1, FluxOR thallium flux fluorescence; hits give low values; B-score at 10 µM;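 active = fluorescence ratio B-score at or below minus 3 SD of library scores, with starting-brightness B-score within 2 SD, cut at about -4.2 in these data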;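 note: channel flux triggered by added potassium and thallium sulfate stimulus; B-score of peak minus minimum fluorescence over baseline after thallium stimulus; more negative B-score means stronger Kir2.1 block with less thallium influx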
# Target sequence (P35561 whole entry, looked up): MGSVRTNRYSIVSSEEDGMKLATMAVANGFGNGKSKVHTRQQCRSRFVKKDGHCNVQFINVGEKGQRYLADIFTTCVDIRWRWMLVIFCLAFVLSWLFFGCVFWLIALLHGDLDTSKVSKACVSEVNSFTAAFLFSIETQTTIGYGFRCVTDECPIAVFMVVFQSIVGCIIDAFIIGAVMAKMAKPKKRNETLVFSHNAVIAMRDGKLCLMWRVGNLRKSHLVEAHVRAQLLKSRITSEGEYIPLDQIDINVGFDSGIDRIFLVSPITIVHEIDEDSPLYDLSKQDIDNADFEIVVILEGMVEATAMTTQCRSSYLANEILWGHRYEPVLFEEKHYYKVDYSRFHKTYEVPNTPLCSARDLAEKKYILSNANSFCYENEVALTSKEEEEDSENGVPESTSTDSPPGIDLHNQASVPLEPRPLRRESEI
# Rce1 inh = yeast Rce1p protease inhibitors, primary screen, biochemical, fluorescence, cell-free homogeneous; CAAX prenyl protease 2 (Saccharomyces cerevisiae (strain ATCC 204508 / S288c)), Q03530; yeast membranes, quenched prenylated peptide cleavage fluorescence; calls only; actives 0.27% (n = 290,000);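 active = fall in fluorescence gain of 50% or more versus controls, with final raw signal at or below 3038400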;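 note: plate controls were neutral control wells for no effect and wells lacking membranes for full effect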
# CHT block = inhibitors of human choline transporter CHT | High affinity choline transporter 1 (Homo sapiens), Q9GZV3 | CHT-expressing cells, membrane potential dye, choline response; hits give low values | B-score at 10 µM | actives 0.86% (n = 310,000);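 active = B-score over 3 SD under the library average, and starting fluorescence ratio not unusually high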;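 note: choline stimulus applied at its EC90 after an EC20 pre-addition; B-score computed on integrated fluorescence ratio after choline addition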
# TMEM16A act = TMEM16A chloride channel activators or potentiators, primary screen, cell-based, HTS | Anoctamin-1 (Mus musculus), Q8BHY3 | HEK293 TMEM16A/YFP-H148Q/I152L, iodide quench fluorescence; hits give low values | B-score at 10 µM | actives 0.3% (n = 340,000) | AID 623877, 2012;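 active = fluorescence-ratio B-score plate-corrected deviation score at least 3 library SD below zero, with starting fluorescence score within 5 deviations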;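 note: channel opened by trigger with iodide after compound preincubation; score built on the fluorescence ratio of max minus min over baseline; more negative score means more quench and so TMEM16A activation or potentiation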
# CHT allo act = CHT positive allosteric modulators, primary screen, cell-based, membrane potential dye, choline EC20; High affinity choline transporter 1 (Homo sapiens), Q9GZV3; CHT-expressing cells; hits give high values; LV-AA mutant CHT in HEK293 cells; B-score at 10 µM; actives 0.49% (n = 310,000);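 active = initial fluorescence not abnormally high and integrated response B-score, plate-corrected, over 3 SD above library mean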
# CHT inh conf = CHT inhibitors, confirmation, cell-based, membrane potential dye, duplicate. CHT activity remaining % of control (hits give low values), % at 10 µM. actives 70% (n = 2,400). shares compounds with CHT block. CHT-expressing cells, choline membrane potential dye; LV-to-AA substituted CHT, HEK293 cells;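 active = choline transporter activity left, mean of duplicates at 10 µM, below buffer-only control mean minus 3 SD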;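 note: depolarization triggered by choline at its EC90 following an EC20 pre-addition; 0% = hemicholinium-3 full block and 100% = buffer-only control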
# HEK293 CHT ctr = membrane potential effects in parental HEK293, counter-screen for CHT inhibitor project, cell-based, membrane potential dye; shares compounds with CHT block; choline response; active = decrease or increase beyond buffer ±3SD; membrane potential ratio readout (active if shifted either direction beyond buffer ±3SD; no single direction) at 10 µM; actives 4% (n = 2,400); AID 493222, 2011;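 note: parental cells lack the transporter so any hit is non-specific; ratio is peak minus trough fluorescence over baseline after EC90 choline challenge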
# An asterisk follows results filed as active; i = inactive; · = no result given.
SMILES,ANO1 block,Kir21 block,Rce1 inh,CHT block,TMEM16A act,CHT allo act,CHT inh conf,HEK293 CHT ctr
CN(Cc1ccccc1)C(=O)CN1CCN(C(c2ccccc2)c2ccccc2)CC1,i,-2.1,i,-8.3*,i,i,52%*,i
CCOc1ccc([C@@H]2CC=C(C(=O)O)[C@H](c3ccc(F)cc3)N2S(=O)(=O)c2ccc(C)cc2)cc1,i,·,·,i,i,i,·,·
CCOC(=O)C1=C(COC(=O)COc2cc(C)ccc2C)NC(=O)NC1C (configuration not stated),i,-1.2,i,i,i,i,·,·
C/C(=N\O)c1noc(C)c1C(=O)Nc1nccs1,i,1.6,i,i,i,i,·,·
CCOC(=O)C1CCN(C(=O)COc2cc(C)c(Br)cc2C)CC1,i,0.92,i,-6.5*,i,i,i,i
O=C(C[n+]1cccc2ccccc21)c1ccc(Cl)cc1,i,-2.8,i,-8*,i,i,37%*,i
CCOC(=O)c1[nH]c(C)c(C(=O)N2CCc3ccccc32)c1C,i,-1.8,i,-6*,i,i,i,2.4*
CCN1CCn2c3c(c4cc(Cl)ccc42)CCCC31 (configuration not stated),i,0.11,i,-5.8*,i,i,70%*,i
CN1CCN(CCC(=O)N2c3ccccc3Sc3ccc(C(F)(F)F)cc32)CC1,i,-2.2,i,i,i,i,·,·
Cc1cc(C)cc(OCC(=O)N2N=C(c3cccnc3)CC2(O)C(F)(F)F)c1 (configuration not stated),i,1.3,i,i,i,i,·,·
CCOc1ccc([C@@H]2CC=C(C(=O)O)[C@H](c3cccc(Cl)c3)N2S(=O)(=O)c2ccc(C)cc2)cc1,i,·,·,-6.1*,-6.9*,i,62%*,i
COc1ccc(OCCn2c(=N)n(CCO)c3ccccc32)cc1,i,-0.02,i,i,i,i,·,·
O=C(Nc1ccccc1)N1CCCN(c2c(Cl)cncc2Cl)CC1,i,-0.8,i,i,i,i,·,·
c1cn(C23CC4CC(CC(C4)C2)C3)cn1,i,-1.1,i,-14*,i,i,-3.7%*,i
COc1ccc(S(=O)(=O)N2CCC3(CC2)OCCN3S(=O)(=O)c2ccccc2)cc1OC,i,-1.1,i,i,i,i,·,·
CCCc1cnc(N2CCN(C(=O)c3ccc(OC)cc3)CC2)nc1,i,-1.1,i,i,i,i,·,·
COc1ccc(C(=O)N2CCCCCC2)cc1OC1CCN(C(C)C)CC1,i,-1,i,-5*,i,i,45%*,i
NC(CCC(=O)NC(CS)C(=O)NCC(=O)O)C(=O)O (configuration not stated),·,·,·,·,i,·,·,·
O=C(NNC(=O)c1cc(-c2cccc(Br)c2)nc2ccccc12)c1csc(N2CCOCC2)n1,i,-0.08,i,i,i,i,·,·
CC(C)OC(=O)c1cc(C(=O)c2cc(F)ccc2O)coc1=N,i,-3.6,i,i,i,i,·,·
CCCN(CCC)CCCNC(=S)Nc1ccc2nc(N3CCN(CC)CC3)cc(C)c2c1,i,0.67,i,-6.7*,i,i,49%*,2.2*
NS(=O)(=O)c1ccc(CCNC(=O)CCNS(=O)(=O)c2ccccc2C(F)(F)F)cc1,·,·,·,·,i,·,·,·
COCCNC(=S)N1CCOCC1,i,-0.45,i,i,i,i,·,·
Cc1ccccc1C(=O)NNC(=S)NC(=O)c1ccccc1,i,0.56,i,-8.4*,i,i,47%*,i
O=C(Nc1ccccc1)c1ccc(N2CCN(c3ccccn3)CC2)c(S(=O)(=O)N2CCOCC2)c1,i,1.4,i,i,i,i,·,·
SMILES,ANO1 block,Kir21 block,Rce1 inh,CHT block,TMEM16A act,CHT allo act,CHT inh conf,HEK293 CHT ctr
Cc1cc(C)cc(OC(C)C(=O)Nc2ccc(S(=O)(=O)Nc3cc(C)nc(C)n3)cc2)c1 (configuration not stated),i,-0.85,i,-6*,i,i,40%*,i
COc1ccc(C(=O)NCc2cnn(C)c2C)cc1OC1CCN(C(C)C)CC1,i,0.14,i,-11*,i,i,12%*,i
O=C(c1ccc(Oc2ccc([N+](=O)[O-])cc2Cl)cc1)N1CCCC1,i,-0.54,i,i,i,i,·,·
Cc1noc(C)c1COC(=O)c1ccccc1NC(=O)Cc1ccccc1,i,-1.5,i,i,i,i,·,·
O=C(Nc1cccc(CNCCc2c[nH]c3ccccc23)c1)c1ccccc1Cl,i,-2.1,i,-6.3*,i,i,31%*,i
CCN1CCN(C(=O)/C(=C/c2cccs2)NC(=O)c2ccc(C)c(C)c2)CC1,i,-1.2,·,i,i,i,·,·
Cc1cc(C)cc(CC(Cc2nc3ccccc3[nH]2)c2nc3ccccc3[nH]2)c1 (configuration not stated),i,-0.61,i,-8.7*,i,i,54%*,i
N#Cc1ccc(OCC(=O)N2CCCC2=O)cc1,·,·,·,·,i,·,·,·
O=C(Nc1ccc(F)cc1F)c1ccc2nc(N3CCOCC3)sc2c1,i,2,i,-11*,i,i,i,i
CCN1CCN(c2cc(C)c3cc(NC(=S)N4CCCCC4)ccc3n2)CC1,i,0.07,i,-6.7*,i,i,47%*,i
O=C(Nc1ccc(F)cc1)Nc1ccccc1NS(=O)(=O)c1cccs1,i,-0.1,i,-5.3*,i,i,i,i
